Bioassay records: PubChem, several laboratories
The list is not random: actives were taken first. Their share in the collection is about 4.1%.
hgDAF12 agonist: agonists of H. glycines DAF-12 nuclear receptor; 1.8% of 370,000 active; HEK293 GAL4-hgDAF12 UAS-luciferase reporter, agonist luminescence; normalized to butyrate control; AID 687014; activation, % at 6.8 µM;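 active = activation above a cutoff set at the mean of all screened compounds plus 3 SD, cut at about 10% in these data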;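 also: 0% = DMSO wells and 100% = sodium butyrate wells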
hcDAF-12 act: activates DAF-12 receptor from parasite H. contortus; HEK293 hcDAF-12 lit1-tk-luc reporter, luminescence; 0% DMSO, 100% Δ7-dafachronic acid; activation, % at 6.8 µM; 1.4% of 370,000 active; AID 652067;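 active = activation above the mean of all tested compounds plus 3 SD, cut at about 5.5% in these data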;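 also: 100% = response to 3 µM Δ7-dafachronic acid high control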
PolyA inh: yeast polyadenylation inhibition. S. cerevisiae SKY197-pL101 polyadenylation reporter, beta-gal luminescence; efflux-impaired pdr1/pdr3 knockout yeast; score 100 = 6 SD above DMSO. activity score, % at 12 µM. 0.02% of 300,000 active;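 active = lowest replicate activity score at least 50, where 100 means six control SD above control mean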;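 also: yeast exposed to compound for 9 h at 30 °C; higher score means more reporter readthrough which indicates perturbed polyadenylation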
DAX1 inh-1: blocks DAX1 repression of SF-1 activated StAR promoter; HEK293T StAR-luciferase reporter, SF-1/DAX-1 repression relief; inhibition, % at 6.8 µM; 1.1% of 370,000 active;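 active = inhibition above the mean over all tested compounds plus 3 SD, cut at about 3.6% in these data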;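 also: 0% = DAX-1 cells with DMSO and 100% = cells lacking DAX-1 with DMSO; higher inhibition means more luminescence from relief of DAX-1 repression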
DAX1 inh-2: NR0B1 (DAX1) inhibition. P51843. HEK293 Gal4-DAX1 luciferase reporter, luminescence. inhibition, % at 6.75 µM. 0.99% of 340,000 active;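 active = inhibition above the mean over all tested compounds plus 3 SD, cut at about 4.2% in these data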;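 also: 0% = DAX1-transfected cells with DMSO and 100% = empty-vector control cells with DMSO; inhibition shows as a rise in luminescence from relieved DAX1 repression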
Target sequence (P51843 207-470 limits assumed): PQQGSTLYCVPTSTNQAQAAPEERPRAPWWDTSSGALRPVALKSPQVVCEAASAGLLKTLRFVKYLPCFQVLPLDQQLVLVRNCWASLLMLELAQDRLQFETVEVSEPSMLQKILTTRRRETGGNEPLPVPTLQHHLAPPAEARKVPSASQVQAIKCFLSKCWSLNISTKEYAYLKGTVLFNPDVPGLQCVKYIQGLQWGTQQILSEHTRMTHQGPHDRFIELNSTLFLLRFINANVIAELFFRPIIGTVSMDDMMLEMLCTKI
ssDAF-12 act: activators of S. stercoralis DAF-12 nuclear receptor; activation, % at 6.8 µM; HEK293 ssDAF-12/GRIP1 lit1-tk-luc reporter, luminescence; % of 3 µM dafachronic acid response; 1% of 370,000 active; AID 652126;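 active = activation above the mean over all tested compounds plus 3 SD, cut at about 0.9% in these data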;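 also: 0% = DMSO-only wells and 100% = 3 µM delta7-dafachronic acid wells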
hgDAF12 conf: hgDAF-12 agonism, confirmation assay; 80% of 3,300 active; HEK293 GAL4-hgDAF12 luciferase reporter, agonist mode; percent of butyrate response; activation, % at 6.8 µM; shares compounds with hgDAF12 agonist;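 active = mean activation over triplicate wells above the hit cutoff derived from the earlier primary screen, cut at about 11% in these data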;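 also: 0% = DMSO low control and 100% = 2 mM sodium butyrate high control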
LXRb DAF12 ctr: activates human LXR-beta, counter-screen for DAF-12 agonists; AID 743051; 3,300 tested, under 10 active; shares compounds with hgDAF12 agonist; activation, % at 6.8 µM; HEK293 Gal4-LXR luciferase reporter, 24 h;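 active = mean activation of the triplicate above a set limit carried over from the primary screen, none filed active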
Numbers without * were called inactive; . = no result given.

SMILES	hgDAF12 agonist	hcDAF-12 act	PolyA inh	DAX1 inh-1	DAX1 inh-2	ssDAF-12 act	hgDAF12 conf	LXRb DAF12 ctr
COc1ccc(C(=O)CCNc2cccc(Cl)c2)cc1	5	2	7	1	1	-1	.	.
CC(Sc1nccn1C)C(=O)c1c(N)n(C)c(=O)n(C)c1=O (centres undefined)	-2	0	20	2	-1	-1	.	.
Cc1cc(=O)oc2cc(OCC(=O)Nc3nccs3)ccc12	20*	5	1	2	1	0	18*	1
c1ccc(C2Oc3ccccc3C3CC(c4cccs4)=NN32)cc1 (centres undefined)	16*	6	-19	1	2	1	10	0
CN(C)C(=O)N1CCN(C(=O)[C@H]2O[C@@H](n3ccc(N)nc3=O)[C@H](O)[C@@H]2O)CC1	4	0	.	0	.	-1	.	.
O=C(NCCCN1CCOCC1)c1cc(-c2cccs2)on1	24*	4	28	-1	3	0	46*	0
O=C(/C=C/Nc1ccc(Oc2ccccc2)cc1)c1ccco1	13*	4	-4	3.8*	1	1	23*	1
Cc1ccc(-c2cc(N)n(-c3ccc(F)cc3)n2)cc1	15*	5	-6	4.3*	1	-1	10	1
COP1(=O)CCOCC[C@H](CC(C)C)NC(=O)[C@H](CC(C)C)N1 (some centres undefined)	0	0	.	.	.	-2	.	.
COC(=O)[C@]12C[C@H](CC(=O)NCc3ccc(OC)c(OC)c3)C(=O)N(Cc3cccc4ccccc34)C1=C[C@H](C(C)(C)C)O[C@@H]2C	0	-1	.	-1	.	-1	.	.
O=C(Nc1ccon1)c1ccc(N2CCCCC2)c([N+](=O)[O-])c1	15*	3	-23	2	2	0	17*	1
Cc1cc(C(=O)CSc2nnc(-c3ccccc3F)o2)c(C)n1Cc1cccs1	0	1	-34	0	-2	-1	.	.
CCCCNC(=O)C[C@H]1C[C@@]2(C(=O)OC)C(=C[C@H](C(C)(C)C)O[C@@H]2C)N(CCc2ccc(OC)c(OC)c2)C1=O	-1	-1	.	0	.	-1	.	.
COCCNC(=S)NC(=O)c1ccc(C(C)(C)C)cc1	8	0	13	0	0	-1	.	.
CCC(C)(C)n1nnnc1CN1CCC(O)(c2cccc(C(F)(F)F)c2)CC1	1	0	3	-1	0	-1	.	.
CCOc1ccc(C(=O)Nc2cc(C)on2)cc1	14*	2	2	2	0	-1	14*	1
COC(=O)c1sc2nc3c(cc2c1N)COC(C)(C)C3	16*	2	2	4.0*	1	0	17*	1
Cc1cc(C)c2sc(N)nc2c1	14*	-2	.	-1	-1	-1	1	0
Cc1ccc(C(=O)Nc2nc(C)c(C(=O)Nc3ccc4c(c3)CCC4)s2)cc1	17*	3	8	0	0	1.3*	17*	0
COc1ccc(/C=N/Nc2ccccn2)cc1O	17*	4	11	2	3	0	12*	0
CSc1ccccc1NC(=O)c1cc(-c2ccc3c(c2)OCO3)on1	4	1	5	0	1	0	.	.
O=C(Nc1nccs1)C(Br)C(Br)c1ccccc1 (centres undefined)	16*	6.4*	-70	1	0	0	19*	1
O=C(N/N=C/c1cc2c(cc1[N+](=O)[O-])OCO2)c1ccc2c(c1)OCO2	0	0	8	0	0	-1	.	.
O=C(Nc1ccc2c(c1)CCC2)c1cnccn1	17*	3	15	4.4*	3	0	15*	1
O=C1COc2ccccc2C(c2nnnn2-c2ccc3ccccc3c2)N1C1CC1 (centres undefined)	1	-2	.	-1	.	0	.	.
CCCN(CCC)CC(O)Cn1cc(/C=C/C(=O)c2cccs2)c2ccccc21 (centres undefined)	27*	5	-25	0	-1	-1	0	0
